Calls of active or inactive are those of the source. Calls follow the shape of the dose curve; as a rule, active = well fitted curve in the direction sought with a large enough effect in the repeat runs; inconclusive = weak or mixed curves; inactive = flat fitted curve, though single readings scatter.
Assay: qHTS assay to test for compound auto fluorescence at 535 nm (green) in HEK293 cell free culture (AID 720682)
Conditions: cell-free medium, green autofluorescence 485/535 nm, hits give high values; series mostly up to 91.3 µM; activity change: at the top concentration
From the text: U.S. Tox21 Program National Center for Advancing Translational Sciences [NCATS] NIH Chemical Genomics Center [NCGC] U.S. Environmental Protection Agency [EPA] National Institutes of Environmental Health Sciences [NIEHS] National Toxicology Program [NTP] U.S. Food and Drug Administration [FDA] Tox21 Assay Overview: Compound auto fluorescence often interferes with screening of the compound library against various biological targets and signaling pathways. Some of these compounds may have fluorophoric properties. Such properties may interfere with the assay outputs resulting in false positives and/or negatives. To decrease such complications and ensure the compound activities are relevant in terms of biological response, the Tox21 10K compound library was screened for auto fluorescence. From the fluorophores used as reporter signals in our screening assays, the auto fluorescence equivalencies of compounds against three fluorophores have been evaluated: Triamterene, Fluorescein and Rose Bengal sodium for blue, green and red fluorescence, respectively. The fluorescence intensities were measured using Excitation/Emission wavelengths at 405/460nm, 485/535nm and 540/590nm for blue, green and red labels, respectively. This assay includes the green fluorescence data.
Tox21 Assay Protocol Summary: 5 uL of culture medium (DMEM containing 10% FBS) per well was dispensed into black wall/clear bottom 1536-well plates using a Multidrop Combi Dispenser (ThermoFisher Scientific, Waltham, MA). After 23 nL compound or DMSO vehicle was transferred into assay plate by a pintool work station (Kalypsys, San Diego, CA), fluorescence intensities in the assay plates were measured by an Envision (PerkinElmer, Shelton, CT) plate reader using three labels for measuring blue, green and red fluorescence at […] 460, 535 and 590nm respectively.
% is scaled to controls: 0 for no effect and ±100 for the full control effect.

Compound	activity change	outcome
C[C@H]1[C@H](c2ccc(Cl)cc2)SC(=O)N1C(=O)NC1CCCCC1	-0.0248% (inactive)	–
[O]=[Cr](=[O])([OH])[O][Cr](=[O])(=[O])[OH]	–	inactive
CCC[CH2][Sn]([CH2]CCC)([O]C(C)=O)[O]C(C)=O	0.132% (inactive)	–
CC(=O)O.CC(=O)O.CC(=O)O.CC(=O)O.CC(=O)O.CC(=O)O.CC(=O)O.O.O.[Cr].[Cr].[Cr]	-0.0502% (inactive)	–
CC(=O)[O-].CC(=O)[O-].CC(=O)[O-].[Cr+3]	-0.0306% (inactive)	–
Cc1ccccc1OP(=O)(Oc1ccccc1C)Oc1ccccc1C	0.0132% (inactive)	–
CC(=O)[O][Sn]([c]1ccccc1)([c]1ccccc1)[c]1ccccc1	-0.058% (inactive)	–
COC(=O)c1ccccc1S(=O)(=O)NC(=O)Nc1nc(C)nc(OC)n1	-0.0941% (inactive)	–
[O]=[Cr][O][Cr]=[O]	-0.0455% [at 95.7 µM] (inactive)	–
CCC(C)c1cccc(C(C)CC)c1O (stereo not given)	-0.0569% (inactive)	–
CCCCC/C=C\C/C=C\C/C=C\C/C=C\CCCC(=O)NCC(=O)O	0.0424% [at 3.72 µM] (inactive)	–
COP(=S)(NC(C)C)Oc1ccc(C)cc1[N+](=O)[O-] (stereo not given)	-0.164% (inactive)	–
CCCC[N+]1(C)CCCC1 (tested in a mixture with another compound)	0.0621% [at 95.7 µM] (inactive)	–
O=[N+]([O-])c1ccc(Cl)c(Cl)c1Cl	0.0189% (inactive)	–
CCN(CC)Cc1nccn1-c1ccc([N+](=O)[O-])cc1C(=O)c1ccccc1Cl	0.0354% [at 46 µM] (inactive)	–
CCCCC(CC)COC(=O)OOC(C)(C)C (stereo not given)	-0.0579% (inactive)	–
c1csc(-c2ccc(-c3cccs3)s2)c1	-0.243% (inactive)	–
CC(C)=CCN1CC[C@@]2(C)c3cc(O)ccc3C[C@@H]1[C@@H]2C	0.0182% (inactive)	–
O=S(=O)(NS(=O)(=O)C(F)(F)F)C(F)(F)F	-0.0672% (inactive)	–
N#Cc1c2ccccc2cc2ccccc12	-0.003% (inactive)	–

Compound	activity change	outcome
Oc1cc(Cl)c(Cl)c(Cl)c1Cl	0.0905% (inactive)	–
COc1ccc(Cc2nccc3cc(OC)c(OC)cc23)cc1OC	-0.0465% [at 18.6 µM] (inactive)	–
COP(=S)(OC)Oc1ccc([N+](=O)[O-])c(C)c1	-0.0738% (inactive)	–
CO/N=C(\C(=O)OC)c1ccccc1CO/N=C(\C)c1cccc(C(F)(F)F)c1	-0.0736% (inactive)	–
CC(=O)C(Cl)C(=O)N(C)C (stereo not given)	0.0171% (inactive)	–
CCCCCCC[CH2][Sn]([Cl])([Cl])[CH2]CCCCCCC	-0.0678% (inactive)	–
Cc1c([N+](=O)[O-])cc2c(c1[N+](=O)[O-])C(C)(C)CC2(C)C	0.008% (inactive)	–
CC(C)N(C(=O)CCl)c1ccccc1	–	inactive
Nc1c(Cl)c(Cl)c(Cl)c(Cl)c1Cl	-0.115% (inactive)	–
CN1CCc2cc3c(cc2C1O)OCO3 (stereo not given)	0.0137% (inactive)	–
CCCCc1ccccc1	-0.131% (inactive)	–
CNN	-0.105% [at 95.7 µM] (inactive)	–
CC[C@]1(O)CC[C@H]2[C@@H]3CCC4=CCCC[C@@H]4[C@H]3CC[C@@]21C	0.0789% [at 46 µM] (inactive)	–
CCC1(CC)C(=O)N=C(O)NC1=O	-0.067% (inactive)	–
CCOC(=O)CCN(SN(C)C(=O)Oc1cccc2c1OC(C)(C)C2)C(C)C	0.0135% (inactive)	–
COc1nc(C)nc(NC(=O)NS(=O)(=O)c2ccccc2Cl)n1	-0.0136% (inactive)	–
CCCCCON=O	-0.0649% (inactive)	–
N#Cc1ccc(N(CC(N)=O)CC(F)(F)F)cc1C(F)(F)F	0.005% (inactive)	–
COc1c2c(cc3c1OCO3)CCN(C)C2	-0.0284% [at 18.6 µM] (inactive)	–
C#CC1(O)CCCCC1	-0.0565% (inactive)	–

— PubChem BioAssay (Tox21)
